A selection: hits, their analogues and other compounds. The true share with any hit is near 1.5%.
MEX-5 binding: C. elegans MEX-5 TCR-2 RNA binding activity | Q9XUB2 | MEX-5/FITC-TCR2 RNA binding, fluorescence polarization; active compounds read low | activity score (negative = inhibition of binding), % at 10 µM | actives 0.38% (n = 300,000) | AID 1832;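 active = inhibition past about -25% in most replicates, and total fluorescence under double the plate's negative control median, limit read from the data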;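 note: 0% = DMSO and -100% = 5 µM competing unlabeled TCR2 RNA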
EBV gp42 block: blocks Epstein-Barr virus glycoprotein 42 binding; Fluorescence polarization binding assay, mP read-out; inhibition, % (tested at 21.74 µM); actives 0.42% (n = 220,000); in the data active = inhibition above about 50%
Target sequence (Q1HVG2 whole entry, looked up): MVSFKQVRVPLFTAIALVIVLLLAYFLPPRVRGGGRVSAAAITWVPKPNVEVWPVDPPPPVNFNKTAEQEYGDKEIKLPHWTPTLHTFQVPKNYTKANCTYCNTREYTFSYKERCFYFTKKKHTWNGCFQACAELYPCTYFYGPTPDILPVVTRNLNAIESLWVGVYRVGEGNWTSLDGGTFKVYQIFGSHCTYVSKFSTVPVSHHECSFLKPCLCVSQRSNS
MCL1-BIM inh: disrupts human MCL1 binding to BIM-BH3 peptide; inhibition, % at 10.9 µM; GST-MCL1 / FITC-Bim-BH3 fluorescence polarization; Q07820; actives 0.68% (n = 320,000); AID 2057;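 active = inhibition above the mean inhibition of all tested compounds plus 3 SD, set per campaign, cut at about 40% in these data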;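 note: 0% = DMSO wells and 100% = unlabeled Bim-BH3 peptide control; higher means more loss of mP so more displacement of Bim peptide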
Target sequence (Q07820 whole entry, looked up): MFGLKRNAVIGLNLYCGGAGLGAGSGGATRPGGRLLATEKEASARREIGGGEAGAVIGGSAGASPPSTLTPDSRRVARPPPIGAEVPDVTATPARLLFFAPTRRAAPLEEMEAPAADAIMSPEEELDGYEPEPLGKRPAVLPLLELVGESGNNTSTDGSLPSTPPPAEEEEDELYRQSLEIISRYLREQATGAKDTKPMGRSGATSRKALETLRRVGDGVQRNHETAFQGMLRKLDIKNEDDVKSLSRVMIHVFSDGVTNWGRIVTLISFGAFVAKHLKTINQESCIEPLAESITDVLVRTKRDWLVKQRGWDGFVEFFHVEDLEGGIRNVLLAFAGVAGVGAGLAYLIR
GLD-1 TGE inh: GLD-1-TGE RNA interaction inhibition (C. elegans). purified GLD-1 + fluorescein TGE RNA, fluorescence polarization. inhibition, % at 5.96 µM. actives 0.44% (n = 320,000). AID 2280;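 active = percent inhibition above a per-plate cutoff, the plate mean of test compounds plus 3 SD, cut at about 30% in these data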;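 note: 0% = DMSO wells with GLD-1 and probe and 100% = wells lacking GLD-1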
BCLXL inh: Bcl-xL (human) inhibition | GST-Bcl-xL / FITC-Bim BH3 peptide fluorescence polarization | inhibition, % at 10.9 µM | actives 0.7% (n = 320,000) | AID 2129;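 active = inhibition above the mean of all tested compounds plus 3 SD, cutoff set per campaign, cut at about 30% in these data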;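 note: 0% = DMSO wells and 100% = unlabeled Bim-BH3 peptide competitor; inhibitors lower millipolarization by displacing the labeled peptide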
E coli Lon inh: inhibits E. coli Lon protease; purified E. coli Lon protease, fluorescence polarization; actives 0.42% (n = 360,000); inhibition, % at 7.94 µM; in the data active = inhibition above about 13%, passing the limit was not always enough;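 note: 0% = enzyme with probe and DMSO and 100% = no enzyme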
eLon confirm: confirmation of E. coli Lon protease inhibitors | shares compounds with E coli Lon inh | purified E. coli Lon, fluorescence polarization | inhibition, % at 7.94 µM | actives 31% (n = 1,400) | AID 602230; in the data active = inhibition above about 16%;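 note: 0% = enzyme with probe and DMSO and 100% = no enzyme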
Numbers without * were called inactive.

Screening COc1ccc(-c2csc(NC(=O)c3c(C)noc3C)n2)cc1OC returned E coli Lon inh 0.
NC(Cc1ccc(C(F)(F)F)cc1)c1csc(Nc2ccc(S(N)(=O)=O)cc2)n1 (stereo unspecified) was read as E coli Lon inh -12.
Screening COC(=O)Nc1ccc(S(=O)(=O)NNC(=O)c2c(O)c3ccccc3n(C)c2=O)cc1 returned MEX-5 binding 0, MCL1-BIM inh 6, GLD-1 TGE inh -9, BCLXL inh 5 and E coli Lon inh 2.
`CC(=O)N1CCC(N(CCN2CCOCC2)C(=S)Nc2ccc(C)c(C)c2)CC1` gave MEX-5 binding 0, EBV gp42 block 0, MCL1-BIM inh 10, GLD-1 TGE inh 3, BCLXL inh 7 and E coli Lon inh -3.
Screening O=Cc1cc(N=Nc2cccc(C(=O)O)c2)ccc1O returned MEX-5 binding -16, EBV gp42 block -4, MCL1-BIM inh 15, GLD-1 TGE inh 12, BCLXL inh 7, E coli Lon inh 15* and eLon confirm 24*.
For COc1cc(C(=O)NCC2CCCO2)ccc1OCc1ccccc1Cl (stereo unspecified) the results were MEX-5 binding 2, MCL1-BIM inh -1, GLD-1 TGE inh 1, BCLXL inh 3 and E coli Lon inh -7.
`COCc1cccc(-c2csc(C(C)(NC(C)=O)c3ccc(OC)cc3)n2)c1` (stereo unspecified) gave E coli Lon inh -2.
Screening O=C(COc1ccc(F)cc1Cl)Nc1ccc(N2CCOCC2)cc1N1CCOCC1 returned MEX-5 binding -1, MCL1-BIM inh -3, GLD-1 TGE inh 1, BCLXL inh -1, E coli Lon inh 16* and eLon confirm 0.
Screening O=C(COC(=O)c1ccccc1C(=O)OCC(=O)NCCc1c[nH]c2ccccc12)NCCc1c[nH]c2ccccc12 returned MEX-5 binding -2, MCL1-BIM inh -2, GLD-1 TGE inh -5, BCLXL inh 3, E coli Lon inh 32* and eLon confirm -5.
`COCCCNC(=O)/C(C#N)=C/c1c(N2CCN(c3cccc(Cl)c3)CC2)nc2c(C)cccn2c1=O` gave MEX-5 binding 1, MCL1-BIM inh 7, GLD-1 TGE inh -6, BCLXL inh 10 and E coli Lon inh 2.
`O=C1C=CC(=Nc2cccc3c2C(=O)c2ccccc2-3)O1` gave E coli Lon inh active and eLon confirm 6.
For Cc1cccc(C)c1NC(=O)COC(=O)c1c2c(nc3ccccc13)/C(=C\c1ccc3c(c1)OCO3)CCC2 the results were EBV gp42 block 98*, MCL1-BIM inh active, GLD-1 TGE inh 182*, BCLXL inh 194*, E coli Lon inh active and eLon confirm 74*.
Screening COc1ccccc1NC(=O)Nc1nc(CC(=O)N2CCN(c3ccccc3F)CC2)cs1 returned MEX-5 binding 2, MCL1-BIM inh -1, GLD-1 TGE inh 8, BCLXL inh -3 and E coli Lon inh -9.
For O=C1C=C(Nc2ccccc2C(=O)O)c2ccccc2C1=O the results were MEX-5 binding -4, EBV gp42 block 0, MCL1-BIM inh 25, GLD-1 TGE inh -2, BCLXL inh 20 and E coli Lon inh 2.
`COC(=O)Cc1ccc(OC2(C)CCN(Cc3csc4ccccc34)C2)cc1` (stereo unspecified) gave E coli Lon inh -9.
For Cc1ccc(-n2c(C)cc(C(=O)Cn3nc(C(=O)O)c4ccccc4c3=O)c2C)cc1 the results were MEX-5 binding 0, EBV gp42 block 14, MCL1-BIM inh -16, GLD-1 TGE inh -4, BCLXL inh -1, E coli Lon inh 51* and eLon confirm -4.
For NS(=O)(=O)c1ccc(NCCCn2ccnc2)c([N+](=O)[O-])c1 the results were MEX-5 binding -9, MCL1-BIM inh 3, GLD-1 TGE inh -1, BCLXL inh 7 and E coli Lon inh -10.
For CCOCCCNC(=O)C(NC(=O)c1ccccc1O)c1ccc(Cl)cc1 (stereo unspecified) the results were MEX-5 binding 1, EBV gp42 block 1, MCL1-BIM inh -3, GLD-1 TGE inh 0, BCLXL inh 2, E coli Lon inh 18* and eLon confirm -19.
Nc1c(Cl)cc(-c2[nH]c3cc(C(=O)NCCO)ccc3c(=O)c2O)cc1Cl was read as MEX-5 binding inconclusive, MCL1-BIM inh 18, GLD-1 TGE inh 3, BCLXL inh 2, E coli Lon inh active and eLon confirm 193*.
Screening CN1CCc2c(sc(NC(=O)c3ccc(C(=O)c4ccccc4)cc3)c2C(N)=O)C1 returned MEX-5 binding -23, MCL1-BIM inh -9, GLD-1 TGE inh -6, BCLXL inh -6, E coli Lon inh 45* and eLon confirm -46.
`CCCNC(=S)Nc1ccc2nc(-c3ccccn3)c(-c3ccccn3)nc2c1` gave MEX-5 binding -7, EBV gp42 block -15, MCL1-BIM inh 22, GLD-1 TGE inh 13, BCLXL inh 16, E coli Lon inh 19* and eLon confirm -3.
Screening CCSc1nnc(Cc2cc(=O)[nH]c(=O)[nH]2)n1-c1ccc(F)cc1 returned MEX-5 binding -2, EBV gp42 block -4, MCL1-BIM inh 4, GLD-1 TGE inh 5, BCLXL inh 4 and E coli Lon inh -3.
`O=c1c2ccccc2sn1-c1nccs1` gave MEX-5 binding 1, EBV gp42 block -10, E coli Lon inh 22* and eLon confirm 20*.
`COc1ccc2[nH]c3c(c2c1)CCN1C(=O)C(CC(=O)NCCC2=CCCCC2)C[C@H](C(=O)N2CCCCC2)[C@@]31C` (stereo partly specified) gave E coli Lon inh -6.
Screening COc1ccc2c(c1)c(=O)c(C(=O)c1ccc(C)cc1)cn2CC(=O)Nc1ccc(F)cc1 returned MEX-5 binding 1, EBV gp42 block -8, MCL1-BIM inh 10, GLD-1 TGE inh 10, BCLXL inh 6 and E coli Lon inh -7.
CN(C(=O)C(C)(C)C)[C@H]1C[C@H]2c3[nH]c4ccccc4c3CCN2C(=O)[C@H]1CO was read as E coli Lon inh 14* and eLon confirm -11.
Cn1c2ccccc2c(=O)c2ccc(NCc3ccc4c(c3)OCO4)cc21 was read as E coli Lon inh 17* and eLon confirm 3.
Screening Cc1ccc(S(=O)(=O)NCc2ccncc2)cc1 returned MEX-5 binding 0, EBV gp42 block -8, MCL1-BIM inh -5, GLD-1 TGE inh 8, BCLXL inh 2 and E coli Lon inh -5.
COc1ccc(C(=O)COC(=O)c2ccccc2C(=O)N(C)c2ccccc2)c(OC)c1 was read as MEX-5 binding 0, MCL1-BIM inh 2, GLD-1 TGE inh -6, BCLXL inh -1, E coli Lon inh 40* and eLon confirm 8.
`CC1(C(=O)NS(=O)(=O)c2ccc(Cl)s2)CCN1C(=O)C1(c2ccc(Cl)cc2)CCC1` (stereo unspecified) gave E coli Lon inh 9.
Screening Cc1[nH]n(-c2ccccc2)c(=O)c1/C=N/NC(=O)c1ccccc1F returned MEX-5 binding 2, MCL1-BIM inh 7, GLD-1 TGE inh -2, BCLXL inh 5, E coli Lon inh 21* and eLon confirm -6.

High-throughput results from PubChem BioAssay.
